From PubChem BioAssay AID1159580 (chemical genetic matrix, 2015)
Out of some 5,500 compounds screened, about 2,000 (36%) were called active. About 18% were inconclusive and are not listed. No stated cut-off is given here; in the data, active means normalized growth mostly below about 0.91 (no sharp cut-off); inconclusive means no clear call, values can overlap the other calls; inactive means mostly above about 0.92. This is one part of the list.

Assay: chemical genetic growth profiling, strain panel (AID 1159580);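 further: tested at 20 µM; growth read once vehicle control cultures reached saturation at 30 °C; 1 = growth at the plate median or of vehicle wells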
Conditions: growth OD

Measured: normalized growth

O=C(O)CCC1NCC2CC1CN1CCCCC21 (configuration not stated)
inactive: S. cerevisiae deletion strains, locus YJR075W, strain HOC1, stronger effect = lower value 1.01 | S. cerevisiae deletion strains, locus YKL009W, strain mrt4, stronger effect = lower value 1.02 | S. cerevisiae deletion strains, locus YKL068W, stronger effect = lower value 1 | S. cerevisiae deletion strains, locus YKL085W, strain MDH1 (second series), stronger effect = lower value 1.02 | S. cerevisiae deletion strains, locus YKL085W, strain MDH1, stronger effect = lower value 1.02 | S. cerevisiae deletion strains, locus YKL160W, strain elf1, stronger effect = lower value 0.974 | S. cerevisiae deletion strains, locus YKL190W, strain CNB1, stronger effect = lower value 1 | S. cerevisiae deletion strains, locus YKR001C, strain vps1, stronger effect = lower value 0.995 | S. cerevisiae deletion strains, locus YKR026C, strain gcn3, stronger effect = lower value 0.982 | S. cerevisiae deletion strains, locus YKR091W, strain srl3, stronger effect = lower value 0.97 | S. cerevisiae deletion strains, locus YLL001W, strain dnm1, stronger effect = lower value 0.954 | S. cerevisiae deletion strains, locus YLL026W, stronger effect = lower value 0.98 | S. cerevisiae deletion strains, locus YLL041C, strain sdh2, stronger effect = lower value 0.987 | S. cerevisiae deletion strains, locus YLR027C, strain aat2, stronger effect = lower value 0.992 | S. cerevisiae deletion strains, locus YLR039C, strain RIC1, stronger effect = lower value 0.998 | S. cerevisiae deletion strains, locus YLR058C, strain SHM2, stronger effect = lower value 1.01 | S. cerevisiae deletion strains, locus YLR102C, strain apc9, stronger effect = lower value 0.99 | S. cerevisiae deletion strains, locus YLR113W, strain HOG1, stronger effect = lower value 0.983 | S. cerevisiae deletion strains, locus YLR221C, strain rsa3, stronger effect = lower value 0.968 | S. cerevisiae deletion strains, locus YLR258W, strain gsy2, stronger effect = lower value 0.992 | S. cerevisiae deletion strains, locus YLR262C, strain YPT6 (second series), stronger effect = lower value 0.958 | S. cerevisiae deletion strains, locus YLR262C, strain YPT6, stronger effect = lower value 0.97 | S. cerevisiae deletion strains, locus YLR268W, strain sec22, stronger effect = lower value 0.988 | S. cerevisiae deletion strains, locus YLR320W, strain mms22, stronger effect = lower value 0.962 | S. cerevisiae deletion strains, locus YLR330W, strain CHS5, stronger effect = lower value 1.01 | S. cerevisiae deletion strains, locus YLR342W, strain FKS1 (second series), stronger effect = lower value 1.05 | S. cerevisiae deletion strains, locus YLR342W, strain FKS1, stronger effect = lower value 0.981 | S. cerevisiae deletion strains, locus YLR357W, strain rsc2, stronger effect = lower value 0.971 | S. cerevisiae deletion strains, locus YLR370C, strain arc18, stronger effect = lower value 0.978 | S. cerevisiae deletion strains, locus YLR371W, strain rom2, stronger effect = lower value 0.998 | S. cerevisiae deletion strains, locus YLR384C, strain iki3, stronger effect = lower value 0.969 | S. cerevisiae deletion strains, locus YLR418C, strain cdc73, stronger effect = lower value 0.923 | S. cerevisiae deletion strains, locus YML016C, strain PPZ1, stronger effect = lower value 1 | S. cerevisiae deletion strains, locus YML032C, strain rad52, stronger effect = lower value 1 | S. cerevisiae deletion strains, locus YML120C, strain ndi1, stronger effect = lower value 0.956 | S. cerevisiae deletion strains, locus YML124C, strain tub3, stronger effect = lower value 0.997 | S. cerevisiae deletion strains, locus YMR058W, strain fet3, stronger effect = lower value 0.969 | S. cerevisiae deletion strains, locus YMR078C, strain ctf18, stronger effect = lower value 1 | S. cerevisiae deletion strains, locus YMR125W, strain sto1, stronger effect = lower value 0.962 | S. cerevisiae deletion strains, locus YMR129W, stronger effect = lower value 0.989 | S. cerevisiae deletion strains, locus YMR205C, strain PFK2, stronger effect = lower value 0.964 | S. cerevisiae deletion strains, locus YMR223W, strain ubp8, stronger effect = lower value 1.02 | S. cerevisiae deletion strains, locus YMR231W, strain pep5, stronger effect = lower value 0.985 | S. cerevisiae deletion strains, locus YMR263W, strain SAP30, stronger effect = lower value 0.998 | S. cerevisiae deletion strains, locus YMR307W, strain GAS1, stronger effect = lower value 1.07 | S. cerevisiae deletion strains, locus YNL067W, strain RPL9B, stronger effect = lower value 0.999 | S. cerevisiae deletion strains, locus YNL071W, strain lat1, stronger effect = lower value 0.991 | S. cerevisiae deletion strains, locus YNL128W, strain TEP1, stronger effect = lower value 1.02 | S. cerevisiae deletion strains, locus YNL153C, strain GIM3, stronger effect = lower value 0.989 | S. cerevisiae deletion strains, locus YNL183C, strain NPR1, stronger effect = lower value 0.938 | S. cerevisiae deletion strains, locus YNL209W, strain ssb2, stronger effect = lower value 0.984 | S. cerevisiae deletion strains, locus YNL233W, strain BNI4, stronger effect = lower value 1.01 | S. cerevisiae deletion strains, locus YNL248C, strain rpa49, stronger effect = lower value 0.998 | S. cerevisiae deletion strains, locus YNL250W, strain rad50, stronger effect = lower value 1.01 | S. cerevisiae deletion strains, locus YNL271C, strain bni1, stronger effect = lower value 1 | S. cerevisiae deletion strains, locus YNL298W, strain CLA4, stronger effect = lower value 0.997 | S. cerevisiae deletion strains, locus YNL307C, strain MCK1, stronger effect = lower value 1 | S. cerevisiae deletion strains, locus YNL322C, strain KRE1 (second series), stronger effect = lower value 0.97 | S. cerevisiae deletion strains, locus YNL322C, strain KRE1, stronger effect = lower value 1.01 | S. cerevisiae deletion strains, locus YNR049C, strain mso1, stronger effect = lower value 0.971 | S. cerevisiae deletion strains, locus YNR052C, strain pop2, stronger effect = lower value 1 | S. cerevisiae deletion strains, locus YOL006C, strain TOP1, stronger effect = lower value 1.04 | S. cerevisiae deletion strains, locus YOL012C, strain htz1 0.732 | S. cerevisiae deletion strains, locus YOL147C, strain pex11, stronger effect = lower value 1 | S. cerevisiae deletion strains, locus YOR001W, strain rrp6, stronger effect = lower value 1.01 | S. cerevisiae deletion strains, locus YOR061W, strain CKA2, stronger effect = lower value 1 | S. cerevisiae deletion strains, locus YOR069W, strain VPS5, stronger effect = lower value 1 | S. cerevisiae deletion strains, locus YOR070C, strain gyp1, stronger effect = lower value 0.973 | S. cerevisiae deletion strains, locus YOR080W, strain dia2, stronger effect = lower value 0.964 | S. cerevisiae deletion strains, locus YOR083W, strain WHI5, stronger effect = lower value 0.965 | S. cerevisiae deletion strains, locus YOR106W, strain vam3, stronger effect = lower value 0.968 | S. cerevisiae deletion strains, locus YOR136W, strain idh2, stronger effect = lower value 0.998 | S. cerevisiae deletion strains, locus YOR144C, strain elg1, stronger effect = lower value 0.988 | S. cerevisiae deletion strains, locus YOR184W, strain ser1, stronger effect = lower value 1.04 | S. cerevisiae deletion strains, locus YOR231W, strain MKK1, stronger effect = lower value 1.04 | S. cerevisiae deletion strains, locus YOR265W, strain rbl2, stronger effect = lower value 0.977 | S. cerevisiae deletion strains, locus YOR270C, strain vph1, stronger effect = lower value 0.951 | S. cerevisiae deletion strains, locus YOR290C, strain snf2, stronger effect = lower value 0.916 | S. cerevisiae deletion strains, locus YOR316C, strain cot1, stronger effect = lower value 0.992 | S. cerevisiae deletion strains, locus YPL051W, strain arl3, stronger effect = lower value 0.982 | S. cerevisiae deletion strains, locus YPL055C, strain LGE1, stronger effect = lower value 0.99 | S. cerevisiae deletion strains, locus YPL078C, strain atp4, stronger effect = lower value 0.983 | S. cerevisiae deletion strains, locus YPL106C, strain sse1, stronger effect = lower value 0.946 | S. cerevisiae deletion strains, locus YPL240C, strain hsp82, stronger effect = lower value 0.974 | S. cerevisiae deletion strains, locus YPL241C, strain CIN2, stronger effect = lower value 0.995 | S. cerevisiae deletion strains, locus YPL256C, strain CLN2, stronger effect = lower value 1.02 | S. cerevisiae deletion strains, locus YPR119W, strain clb2, stronger effect = lower value 0.991 | S. cerevisiae deletion strains, locus YPR141C, strain kar3, stronger effect = lower value 0.987 | S. cerevisiae deletion strains, locus YPR163C, strain tif3, stronger effect = lower value 0.983 | S. cerevisiae deletion strains, locus YPR167C, strain met16, stronger effect = lower value 0.981 | S. cerevisiae deletion strains, strain wtn01, stronger effect = lower value 0.999 | S. cerevisiae strains, strain wild type, stronger effect = lower value 1.01
